Assay results as given in PubChem BioAssay (Tox21).
Several values for one entry are separate records, joined by “and”; a condition that tells them apart may be missing. Equal values may be shown once. Inconclusive results are not listed. Activity calls are given as the source filed them. Unless noted, calls follow the shape of the full dose curve.

Experiments:
[1] = qHTS assay to identify small molecule agonists of the sonic hedgehog signaling (Shh) pathway (AID 1259368);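 also: NIH/3T3-derived 3T3Gli1-Luc cells carrying a stable Gli1-driven firefly luciferase reporter; series mostly up to about 92 µM; nearly all actives have a fitted effect of over 15% in size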
In short: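 3T3Gli1-Luc (NIH/3T3 clone, stable Gli1-Luc); 4 hr pre-incubation, then cpd in DMSO 24 hr, 37 C/5% CO2; luciferase reagent 30 min RT; luminescence.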

[2] = qHTS assay to identify small molecule antagonists of the sonic hedgehog signaling (Shh) pathway (AID 1259369); also: nearly all actives have a fitted effect of over 45% in size; also: potency is read from the fitted curve at half-maximal effect
In short: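 3T3Gli1-Luc, conditioned-medium-stimulated, 24hr cpd, 37C/5% CO2; Gli1-driven firefly Luc luminescence after 30min RT with luciferase reagent. Cells plated 4hr before cpd.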

[3] = target: Estrogen receptor beta (Homo sapiens) (UniProt Q92731); assay: qHTS assay to identify small molecule agonists of the estrogen receptor beta (ER-beta) signaling pathway (AID 1259377; active = well fitted activation curve with a large enough effect in the signal ratio in the repeat runs, not every such curve was filed as active; the % refers to the signal ratio)
Sequence of Estrogen receptor beta (Homo sapiens) (Q92731 whole entry, looked up): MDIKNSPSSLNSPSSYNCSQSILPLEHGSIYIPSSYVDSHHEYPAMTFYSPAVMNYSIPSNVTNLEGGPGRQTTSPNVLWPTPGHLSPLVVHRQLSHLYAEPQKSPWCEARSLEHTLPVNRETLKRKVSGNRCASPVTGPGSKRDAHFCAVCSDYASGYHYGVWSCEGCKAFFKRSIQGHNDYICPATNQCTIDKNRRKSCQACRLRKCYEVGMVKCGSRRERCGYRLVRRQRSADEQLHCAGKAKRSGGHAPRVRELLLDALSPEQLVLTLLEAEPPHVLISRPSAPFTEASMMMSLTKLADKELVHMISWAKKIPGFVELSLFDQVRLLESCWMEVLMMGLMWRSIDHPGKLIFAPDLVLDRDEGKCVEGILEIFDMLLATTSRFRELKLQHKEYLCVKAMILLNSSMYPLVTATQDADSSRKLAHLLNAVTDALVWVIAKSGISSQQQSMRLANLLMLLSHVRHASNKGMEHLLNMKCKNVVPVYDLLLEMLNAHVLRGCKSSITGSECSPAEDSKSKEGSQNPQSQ
In short: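 ER-beta-UAS-bla HEK293T cells in medium with 2% charcoal-stripped FBS were exposed to compounds for 16 h at 37C. Beta-lactamase reporter activity was read as fluorescence after 2 h with LiveBLAzer B/G FRET substrate at room temperature.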

[4] = target: Estrogen receptor beta (Homo sapiens) (UniProt Q92731); assay: qHTS assay to identify small molecule antagonists of the estrogen receptor beta (ER-beta) signaling pathway (AID 1259378; active = well fitted inhibition curve with a large enough effect in the signal ratio in the repeat runs, not every such curve was filed as active; the % refers to the signal ratio)
In short: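 Antagonist mode: compounds added to beta-lactamase reporter HEK293T ER-beta-UAS cells stimulated with E2 (1nM final), 16 hr at 37C. LiveBLAzer B/G FRET substrate, 2 hours room temperature, fluorescence read-out.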

[5] = qHTS assay to identify small molecule agonists of the androgen receptor (AR) signaling pathway in the presence of an antagonist - cell viability counter screen (AID 1259379; active = well fitted curve in the direction sought with a large enough effect in the repeat runs; an effect the other way counts as inactive or inconclusive;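 also: MDA-kb2 human breast cancer cells carrying an MMTV luciferase reporter; series mostly up to about 92 µM; nearly all actives have a fitted effect of over 25% in size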)
In short: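 Cells: MDA-kb2 (MMTV-luc, AR and GR elements), 3,000/well, 5 hr settle. Added: nilutamide 3.0uM final, then compounds (15 conc.). Incubation: 16 hr, 37C, no CO2. Read-out: CellTiter-Fluor, 1 hr, fluorescence.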

[6] = qHTS assay to identify small molecule agonists of the estrogen receptor beta (ER-beta) signaling pathway - cell viability counter screen (AID 1259380; active = well fitted curve in the direction sought with a large enough effect in the repeat runs; an effect the other way counts as inactive or inconclusive; also: nearly all actives have a fitted effect of over 30% in size; also: potency is read from the fitted curve at half-maximal effect)
In short: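 HEK293T ER-beta-UAS-bla; 2% CS-FBS; 6 hr pre-plate, 16 hr cpd at 37C/5% CO2; LiveBLAzer read first, then CellTiter-Glo 30 min RT, luminescence.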

[7] = qHTS assay to identify small molecule antagonists of the estrogen receptor beta (ER-beta) signaling pathway - cell viability counter screen (AID 1259382; active = well fitted curve in the direction sought with a large enough effect in the repeat runs; an effect the other way counts as inactive or inconclusive;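 also: HEK293T cells carrying ER-beta-UAS-bla reporter stimulated with estradiol; series mostly up to about 92 µM; nearly all actives have a fitted effect of over 55% in size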)
In short: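 Cells: ER-beta-UAS-bla HEK293T, 2,000/well, 2% CS-FBS, 6 hr settle. Cpd + E2 (1nM final), 16 hr, 37C/5% CO2. Bla FRET substrate 2 hr RT, then CellTiter-Glo 30 min RT, luminescence.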

[8] = qHTS assay to identify small molecule agonists or antagonists of the thyroid stimulating hormone receptor (TSHR) signaling pathway - wild type cell line counter screen (AID 1259384)
In short: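 Counter screen in untransfected Hek293: compounds (15-point titration, triplicate) plus phosphodiesterase inhibitor Ro20-1724 added after 18 h plating; 30 min RT. Intracellular cAMP via competitive d2/cryptate immunoassay, 1 h incubation.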

[9] = target: Estrogen receptor (Homo sapiens) (UniProt P03372); assay: qHTS assay to identify small molecule agonists of the estrogen receptor alpha (ER-alpha) signaling pathway in the presence of an antagonist (AID 1259383); also: nearly all actives have a fitted effect of over 15% in size; also: potency is read from the fitted curve at half-maximal effect; as to activation: top concentration of the series differs between compounds
Sequence of Estrogen receptor (Homo sapiens) (P03372 whole entry, looked up): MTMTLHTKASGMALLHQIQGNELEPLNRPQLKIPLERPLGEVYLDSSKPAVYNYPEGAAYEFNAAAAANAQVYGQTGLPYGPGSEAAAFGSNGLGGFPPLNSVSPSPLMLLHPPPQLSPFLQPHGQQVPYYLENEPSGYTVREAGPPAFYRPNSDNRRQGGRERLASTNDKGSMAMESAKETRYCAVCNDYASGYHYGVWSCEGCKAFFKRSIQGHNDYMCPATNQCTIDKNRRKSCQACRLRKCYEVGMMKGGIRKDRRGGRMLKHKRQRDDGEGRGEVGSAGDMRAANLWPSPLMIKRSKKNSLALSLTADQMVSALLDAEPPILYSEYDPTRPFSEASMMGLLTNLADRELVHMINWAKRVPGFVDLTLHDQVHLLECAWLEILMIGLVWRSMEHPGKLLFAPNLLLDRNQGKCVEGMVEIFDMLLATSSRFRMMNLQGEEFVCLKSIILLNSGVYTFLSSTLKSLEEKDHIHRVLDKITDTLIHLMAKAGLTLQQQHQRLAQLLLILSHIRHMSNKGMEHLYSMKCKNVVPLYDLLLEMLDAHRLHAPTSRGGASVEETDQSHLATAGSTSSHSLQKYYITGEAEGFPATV
In short: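 VM7Luc4E2, endog. ER-alpha + 4×ERE-luc; charcoal-stripped FBS, phenol red-free, 5 d; 24hr plating; +10.0nM ICI-182,780 (final); cpds 15 conc, 22hr, 37C/5% CO2; ONE-Glo luminescence.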

[10] = target: Androgen receptor (Homo sapiens) (UniProt P10275); assay: qHTS assay to identify small molecule agonists of the androgen receptor (AR) signaling pathway in the presence of an antagonist (AID 1259381); also: nearly all actives have a fitted effect of over 15% in size
Sequence of Androgen receptor (Homo sapiens) (P10275 whole entry, looked up): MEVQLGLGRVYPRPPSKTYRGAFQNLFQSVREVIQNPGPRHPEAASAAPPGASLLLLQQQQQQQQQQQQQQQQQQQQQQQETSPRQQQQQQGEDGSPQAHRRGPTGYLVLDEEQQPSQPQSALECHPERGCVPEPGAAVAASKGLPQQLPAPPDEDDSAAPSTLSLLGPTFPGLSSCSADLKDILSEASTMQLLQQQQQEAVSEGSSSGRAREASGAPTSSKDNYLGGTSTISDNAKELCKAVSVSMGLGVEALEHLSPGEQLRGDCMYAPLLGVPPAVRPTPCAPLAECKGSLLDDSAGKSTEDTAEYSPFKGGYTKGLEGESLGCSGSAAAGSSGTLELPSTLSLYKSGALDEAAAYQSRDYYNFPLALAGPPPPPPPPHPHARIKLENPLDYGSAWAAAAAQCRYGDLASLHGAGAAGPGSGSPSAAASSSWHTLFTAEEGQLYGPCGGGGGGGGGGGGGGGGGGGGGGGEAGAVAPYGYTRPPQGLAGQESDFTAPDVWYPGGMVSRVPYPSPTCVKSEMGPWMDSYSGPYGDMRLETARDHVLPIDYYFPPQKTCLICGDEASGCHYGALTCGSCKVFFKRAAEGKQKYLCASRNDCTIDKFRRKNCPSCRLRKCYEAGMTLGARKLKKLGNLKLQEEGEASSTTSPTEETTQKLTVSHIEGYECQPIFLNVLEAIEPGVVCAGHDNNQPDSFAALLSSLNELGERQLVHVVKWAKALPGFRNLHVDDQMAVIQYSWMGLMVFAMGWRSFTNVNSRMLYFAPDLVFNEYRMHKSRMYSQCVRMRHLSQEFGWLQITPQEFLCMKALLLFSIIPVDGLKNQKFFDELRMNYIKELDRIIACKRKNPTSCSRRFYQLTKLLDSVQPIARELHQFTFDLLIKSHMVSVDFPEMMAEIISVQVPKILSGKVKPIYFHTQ
In short: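 MDA-kb2 cells, 3,000/well, rested 5hr at 37C/0% CO2 → nilutamide 3.0uM final or buffer → compounds, 15 conc. → 16hr at 37C → ONE-Glo, 30min RT → luminescence.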
% is scaled to controls: 0 for no effect and ±100 for the full control effect.

BrCCc1ccccc1
inactive: outcome [1] | Potency [2] | Potency [3] | outcome [4] | Potency [5] | Potency [6] | Potency [7] | outcome [8]

CCC(=O)c1ccc(Cl)cc1
inactive: outcome [1] | Potency [2] | Potency [3] | outcome [4] | Potency [5] | Potency [6] | Potency [7] | outcome [8]

CCOC(=O)Nc1cccc(OC(=O)Nc2ccccc2)c1
active: Potency [9] 12.2 µM
inactive: outcome [1] | Potency [2] | outcome [4] | Potency [5] | Potency [6] | Potency [7] | outcome [8]

COP(=O)(O)OC
inactive: outcome [1] | Potency [2] | Potency [5] | Potency [6] | Potency [10] | Potency [7] | Potency [9] | outcome [8]

ClCCCCl
inactive: outcome [1] | Potency [2] | Potency [3] | outcome [4] | Potency [5] | Potency [6] | Potency [7] | outcome [8]

NC1(c2ccccc2)CCCCC1
inactive: outcome [1] | Potency [2] | Potency [3] | Potency [5] | Potency [6] | Potency [7] | Potency [9] | outcome [8]

CCCCCCC1CCOC1=O (stereo unspecified)
inactive: outcome [1] | Potency [2] | Potency [3] | outcome [4] | Potency [5] | Potency [6] | Potency [7] | outcome [8]

CCOP(=S)(OCC)SCCl
inactive: outcome [1] | Potency [2] | Potency [5] | Potency [6] | Potency [10] | Potency [7] | Potency [9] | outcome [8]

CCOC(=O)C(SP(=S)(OC)OC)c1ccccc1 (stereo unspecified)
inactive: outcome [1] | Potency [2] | Potency [3] | Potency [5] | Potency [6] | Potency [7] | outcome [8]

O=C(O)C(F)(F)C(F)(F)C(F)(F)C(F)(F)C(F)(F)C(F)(F)F
active: Potency [6] 54.5 µM
inactive: outcome [1] | Potency [2] | Potency [3] | Potency [5] | outcome [8]

CCC1(CC)C(=O)C=CNC1=O
inactive: outcome [1] | Potency [2] | Potency [3] | Potency [5] | Potency [6] | Potency [7] | Potency [9] | outcome [8]

CC(C)[C@]12CC(=O)[C@H](C)[C@H]1C2
inactive: outcome [1] | Potency [2] | Potency [3] | outcome [4] | Potency [5] | Potency [6] | Potency [7] | outcome [8]

Clc1ccc(C(Cl)(Cl)Cl)cn1
inactive: outcome [1] | Potency [2] | Potency [5] | Potency [6] | Potency [10] | Potency [7] | Potency [9] | outcome [8]

CC(=O)OCC1=C(C(=O)O)N2C(=O)[C@@H](N)[C@H]2SC1
inactive: activity change [1] 0.594% [at 18.9 µM] | activity change, negative = inhibition [2] 1.15% [at 19 µM] | activation [3] -0.931% [at 19 µM] | activity, negative = inhibition [4] 21.8% [at 19 µM] | activity change, negative = cytotoxicity [5] 4.78% [at 19 µM] | activity change, negative = cytotoxicity [6] 0.632% [at 19 µM] | activity change, negative = cytotoxicity [7] -2.02% [at 19 µM] | cAMP activity change [8] 4.85% [at 18.9 µM]

COc1cc(CCN)cc(OC)c1OC
inactive: outcome [1] | Potency [2] | Potency [3] | Potency [5] | Potency [6] | Potency [7] | Potency [9] | outcome [8]

ClCOCCl
inactive: outcome [1] | Potency [2] | outcome [4] | Potency [5] | Potency [6] | Potency [7] | Potency [9] | outcome [8]

CC(C)(N)Cc1ccccc1Cl
inactive: outcome [1] | Potency [2] | Potency [3] | outcome [4] | Potency [5] | Potency [10] | Potency [7] | Potency [9] | outcome [8]

N=C(N)[Se]
inactive: outcome [1] | Potency [2] | outcome [4] | Potency [5] | Potency [7] | Potency [9] | outcome [8]

CCc1cc(OC)c(C[C@H](C)N)cc1OC
active: Potency [6] 71.5 µM
inactive: outcome [1] | Potency [2] | Potency [3] | outcome [4] | outcome [8]

CNC(=O)O/N=C(/CSC)C(C)(C)C
inactive: outcome [1] | Potency [2] | Potency [5] | Potency [6] | Potency [10] | Potency [7] | Potency [9] | outcome [8]

C=C1CC[C@@]2(O)[C@H]3Cc4ccc(O)c5c4[C@@]2(CCN3CC2CC2)[C@H]1O5
inactive: outcome [1] | Potency [2] | Potency [3] | outcome [4] | Potency [5] | Potency [7] | outcome [8]

CCCN1CCC[C@@H]2Cc3nc(N)ncc3C[C@H]21
inactive: outcome [1] | Potency [2] | Potency [5] | Potency [6] | Potency [7] | Potency [9] | outcome [8]

CCN[C@H](C)Cc1cccc(C(F)(F)F)c1
inactive: outcome [1] | Potency [2] | Potency [5] | Potency [6] | Potency [7] | Potency [9] | outcome [8]

O=P(O)(O)c1ccccc1
inactive: outcome [1] | Potency [2] | Potency [5] | Potency [6] | Potency [7] | Potency [9] | outcome [8]

CCCCOC(C)=O
inactive: outcome [1] | Potency [2] | Potency [5] | Potency [6] | Potency [7] | Potency [9] | outcome [8]

CS(=O)(=O)c1ccc(C(=O)C2C(=O)CCCC2=O)c(Cl)c1COCC(F)(F)F
inactive: outcome [1] | Potency [2] | Potency [5] | Potency [6] | Potency [7] | Potency [9] | outcome [8]

CCCCCCCCSC(=O)Oc1cc(Cl)nnc1-c1ccccc1
inactive: outcome [1] | Potency [2] | Potency [5] | Potency [6] | Potency [7] | Potency [9]

CCC1(c2ccccc2)C(=O)N(COC)C(=O)N(COC)C1=O
inactive: outcome [1] | Potency [2] | Potency [5] | Potency [6] | Potency [10] | Potency [7] | outcome [8]

CC(C)(C)c1cc(O)ccc1O
active: Potency [2] 7.7 µM and 3.86 µM
inactive: outcome [1] | Potency [5] | Potency [6] | Potency [7] | Potency [9]

C=CCC1(C(C)CC)C(=O)NC(=O)NC1=O (stereo unspecified)
inactive: outcome [1] | Potency [2] | Potency [5] | Potency [6] | Potency [7] | Potency [9] | outcome [8]

NCC1(CC(=O)O)CCCCC1
inactive: outcome [1] | Potency [2] | Potency [5] | Potency [6] | Potency [7] | outcome [8]

O=S1(=O)OCCO1
inactive: outcome [1] | Potency [2] | Potency [5] | Potency [6] | Potency [10] | Potency [7] | outcome [8]
